Experimental data from PubChem BioAssay AID1159580 (chemical genetic matrix, 2015).
Values joined by “and” are separate entries in the source; they are usually repeats but may differ in a detail not shown here. Identical values can stand only once. Screen size: about 5,500 compounds; about 2,000 (36%) were called active. Not shown: some 18% with an inconclusive outcome. Cut-off read from the data, not from the text of the source: active = normalized growth mostly below about 0.91 (no sharp cut-off); inconclusive = no clear call, values can overlap the other calls; inactive = mostly above about 0.92. Some of the results follow.

Experiment: chemical genetic growth profiling, strain panel (AID 1159580);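 note: tested at 20 µM; growth read once vehicle control cultures reached saturation at 30 °C; 1 = growth at the plate median or of vehicle wells; lower values mean less growth of the strain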
Settings: S. cerevisiae deletion strains, growth OD

Measured: normalized growth

CC1(C)NC(=O)N(c2ccc([N+](=O)[O-])c(C(F)(F)F)c2)C1=O
inactive: locus YAL013W, strain DEP1, hits give low values 1.01 and 0.99 | locus YAL021C, strain ccr4, hits give low values 1.02 | locus YAL026C, strain drs2, hits give low values 0.983 | locus YAL030W, strain snc1, hits give low values 0.99 | locus YAL040C, strain CLN3, hits give low values 1.05 | locus YBL061C, strain skt5, hits give low values 0.98 | locus YBR009C, strain hhf1, hits give low values 0.982 | locus YBR021W, strain FUR4, hits give low values 1.02 | locus YBR023C, strain chs3, hits give low values 0.987 | locus YBR171W, strain sec66, hits give low values 0.98 | locus YBR229C, strain ROT2, hits give low values 1.01 | locus YBR231C, strain swc5, hits give low values 0.989 | locus YBR279W, strain paf1, hits give low values 0.994 | locus YCL011C, strain gbp2, hits give low values 0.985 | locus YCL016C, strain dcc1, hits give low values 0.986 | locus YCL029C, strain bik1, hits give low values 0.967 | locus YCL061C, strain MRC1 (second series), hits give low values 1 | locus YCL061C, strain MRC1, hits give low values 0.976 | locus YCL069W, strain vba3, hits give low values 0.98 | locus YCR088W, strain abp1, hits give low values 0.982 | locus YDL005C, strain med2, hits give low values 0.993 | locus YDL035C, strain GPR1, hits give low values 1 | locus YDL040C, strain nat1, hits give low values 0.984 | locus YDL074C, strain BRE1, hits give low values 1.02 | locus YDL101C, strain DUN1, hits give low values 1.01 | locus YDL134C, strain PPH21, hits give low values 1.02 | locus YDL185W, strain tfp1, hits give low values 0.977 | locus YDL192W, strain arf1, hits give low values 0.983 | locus YDR001C, strain nth1, hits give low values 0.985 | locus YDR069C, strain doa4, hits give low values 0.99 | locus YDR101C, strain arx1, hits give low values 0.982 | locus YDR137W, strain rgp1, hits give low values 0.894 | locus YDR150W, strain NUM1, hits give low values 1.03 | locus YDR159W, strain sac3, hits give low values 0.985 | locus YDR162C, strain NBP2, hits give low values 1 | locus YDR195W, strain ref2 0.975 | locus YDR297W, strain sur2, hits give low values 0.99 | locus YDR318W, strain mcm21, hits give low values 0.994 | locus YDR334W, strain swr1, hits give low values 0.989 | locus YDR335W, strain msn5, hits give low values 0.994 | locus YDR363W, strain ESC2, hits give low values 0.975 | locus YDR388W, hits give low values 0.983 | locus YDR392W, strain spt3, hits give low values 0.998 | locus YDR502C, strain sam2, hits give low values 0.984 | locus YEL003W, strain gim4, hits give low values 0.985 | locus YEL037C, strain rad23, hits give low values 0.988 | locus YEL061C, strain CIN8 (second series), hits give low values 0.989 | locus YEL061C, strain CIN8, hits give low values 0.999 | locus YER002W, strain NOP16, hits give low values 0.996 | locus YER015W, strain faa2, hits give low values 0.971 | locus YER016W, strain bim1, hits give low values 0.983 | locus YER110C, hits give low values 0.971 | locus YER111C, strain swi4, hits give low values 0.985 | locus YER155C, strain BEM2 (second series), hits give low values 0.987 | locus YER155C, strain BEM2, hits give low values 0.996 | locus YER167W, strain BCK2, hits give low values 1.01 | locus YFR010W, strain ubp6, hits give low values 0.985 | locus YGL078C, strain dbp3, hits give low values 0.986 | locus YGL086W, strain mad1, hits give low values 0.992 | locus YGL167C, strain pmr1, hits give low values 0.983 | locus YGL173C, strain kem1, hits give low values 0.976 | locus YGL227W, strain vid30, hits give low values 0.973 | locus YGL240W, strain doc1, hits give low values 0.98 | locus YGL248W, strain PDE1, hits give low values 1.01 | locus YGL253W, strain hxk2, hits give low values 0.985 | locus YGR078C, strain PAC10, hits give low values 1.01 and 0.981 | locus YGR135W, strain pre9, hits give low values 0.98 | locus YGR229C, strain SMI1, hits give low values 1.02 | locus YGR252W, strain gcn5, hits give low values 0.978 | locus YHR013C, strain ard1, hits give low values 0.97 | locus YHR027C, strain rpn1, hits give low values 0.984 | locus YHR030C, strain SLT2, hits give low values 1.01 and 0.984 | locus YHR079C, strain IRE1 (second series), hits give low values 0.988 | locus YHR079C, strain IRE1, hits give low values 1 | locus YHR094C, strain hxt1, hits give low values 0.986 | locus YHR129C, strain ARP1, hits give low values 1.01 | locus YHR142W, strain chs7, hits give low values 0.986 | locus YHR200W, strain rpn10, hits give low values 0.987 | locus YIL066C, strain RNR3, hits give low values 1.02 | locus YIL073C, strain SPO22, hits give low values 1 | locus YIL125W, strain kgd1, hits give low values 0.986 | locus YIR030C, strain dcg1, hits give low values 0.983 | locus YJL092W, strain hpr5, hits give low values 0.978 | locus YJL095W, strain BCK1 (second series), hits give low values 0.982 | locus YJL095W, strain BCK1, hits give low values 0.991 and 1 | locus YJL115W, strain asf1, hits give low values 0.992 | locus YJL129C, strain trk1, hits give low values 0.991 | locus YJL134W, strain LCB3, hits give low values 1.01 | locus YJL154C, strain vps35, hits give low values 0.988 | locus YJL164C, strain tpk1, hits give low values 0.985 | locus YJL166W, strain qcr8, hits give low values 0.986 | locus YJL168C, strain set2, hits give low values 0.987 | locus YJL187C, strain SWE1 (second series), hits give low values 1.01 | locus YJL187C, strain SWE1, hits give low values 0.981 | locus YJR043C, strain POL32, hits give low values 1 | locus YJR066W, strain TOR1, hits give low values 0.956
